Measurements as given in PubChem BioAssay (EPA / NIEHS).
Records with an inconclusive call do not appear. Active and inactive are the calls of the source. The calls were made as follows, unless noted: active = hit-call score of the fitted dose curve at least 0.9, where 1 is the maximum; inactive = score below 0.9.

Columns and labels:
[1] = target: Hepatocyte nuclear factor 4-alpha (Homo sapiens) (UniProt P41235); assay: ATG_HNF4a_TRANS: Attagene TRANS-FACTORIAL HepG2 Assay for human Hepatocyte Nuclear Factor 4 alpha (HNF4a) (AID 2282982; active = hit-call score of the fitted dose curve at least 0.9, where 1 is the maximum); settings: HepG2 HNF4a transactivation reporter, mRNA readout
Sequence of Hepatocyte nuclear factor 4-alpha (Homo sapiens) (P41235 whole entry, looked up, the tested form may be a part): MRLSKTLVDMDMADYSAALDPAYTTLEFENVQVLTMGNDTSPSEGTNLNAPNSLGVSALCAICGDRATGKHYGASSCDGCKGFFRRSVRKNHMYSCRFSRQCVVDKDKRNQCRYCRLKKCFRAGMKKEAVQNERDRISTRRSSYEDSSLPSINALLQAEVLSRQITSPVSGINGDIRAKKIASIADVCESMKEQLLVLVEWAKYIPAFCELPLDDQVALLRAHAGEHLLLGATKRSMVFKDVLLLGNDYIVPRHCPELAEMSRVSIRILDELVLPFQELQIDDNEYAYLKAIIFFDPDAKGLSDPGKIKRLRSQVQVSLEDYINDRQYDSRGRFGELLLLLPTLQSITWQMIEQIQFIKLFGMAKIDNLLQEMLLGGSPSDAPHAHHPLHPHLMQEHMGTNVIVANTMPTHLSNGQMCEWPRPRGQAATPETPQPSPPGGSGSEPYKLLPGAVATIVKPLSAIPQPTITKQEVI
How it was run: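 Gain-of-signal mRNA induction, relative to DMSO vehicle, was read after 24 h compound treatment of HepG2 cells bearing transfected GAL4-UAS reporters. Detection used RT-PCR, 6-FAM primer extension and capillary electrophoresis.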

[2] = ATG_M_32_TRANS: Attagene TRANS-FACTORIAL HepG2 Assay for M32 Transcription Factor (Internal Marker) (AID 2282984; active = hit-call score of the fitted dose curve at least 0.9, where 1 is the maximum;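 also: transcript level of a background control reporter unit measured by RT-PCR and capillary electrophoresis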); settings: HepG2 Attagene TRANS M32 internal marker reporter
How it was run: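 Capillary electrophoresis of 6-FAM-labelled reporter fragments gives the signal; data fitted for gain over DMSO negative control. Source: HepG2 cells bearing transient multiple reporter transcription units, 24 h exposure.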

[3] = target: Transcriptional activator Myb (Homo sapiens) (UniProt P10242); assay: ATG_Myb_CIS: Attagene CIS-FACTORIAL HepG2 Assay for human Myeloblastosis (Myb) Proto-Oncogene Transcription Factor (AID 2282986); settings: HepG2 Attagene CIS-FACTORIAL Myb reporter transcription; actives raise or lower the signal
Sequence of Transcriptional activator Myb (Homo sapiens) (P10242 whole entry, looked up): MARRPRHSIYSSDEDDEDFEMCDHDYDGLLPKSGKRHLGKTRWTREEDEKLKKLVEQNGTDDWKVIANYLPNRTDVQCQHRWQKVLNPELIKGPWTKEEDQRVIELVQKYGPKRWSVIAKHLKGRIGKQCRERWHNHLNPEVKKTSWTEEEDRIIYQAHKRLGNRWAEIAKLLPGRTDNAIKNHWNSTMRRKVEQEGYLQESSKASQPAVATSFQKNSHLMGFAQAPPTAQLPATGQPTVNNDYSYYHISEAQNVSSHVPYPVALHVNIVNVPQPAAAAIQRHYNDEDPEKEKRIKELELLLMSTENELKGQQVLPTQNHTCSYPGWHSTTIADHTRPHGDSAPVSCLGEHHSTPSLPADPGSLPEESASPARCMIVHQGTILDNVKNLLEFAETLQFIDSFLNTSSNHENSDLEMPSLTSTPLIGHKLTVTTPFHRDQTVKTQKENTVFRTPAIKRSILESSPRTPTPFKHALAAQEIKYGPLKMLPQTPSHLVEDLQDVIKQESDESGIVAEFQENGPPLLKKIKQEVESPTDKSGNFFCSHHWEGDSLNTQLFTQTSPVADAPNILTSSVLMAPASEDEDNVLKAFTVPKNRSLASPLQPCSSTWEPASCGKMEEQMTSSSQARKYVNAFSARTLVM
How it was run: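 Transiently transfected HepG2 cells carrying a multiplexed cis-promoter reporter set report endogenous Myb activity after 24 h compound exposure. Reporter mRNA is read by RT-PCR with capillary electrophoresis of fluorescent products, fitted bidirectionally against DMSO.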

[4] = target: Nuclear respiratory factor 1 (Homo sapiens) (UniProt Q16656); assay: ATG_NRF1_CIS: Attagene CIS-FACTORIAL HepG2 Assay for human Nuclear Respiratory Factor 1 (NRF1) Orphan Gene (AID 2282987); settings: HepG2 NRF1 cis-element reporter, Attagene multiplex; actives raise or lower the signal
Sequence of Nuclear respiratory factor 1 (Homo sapiens) (Q16656 whole entry, looked up): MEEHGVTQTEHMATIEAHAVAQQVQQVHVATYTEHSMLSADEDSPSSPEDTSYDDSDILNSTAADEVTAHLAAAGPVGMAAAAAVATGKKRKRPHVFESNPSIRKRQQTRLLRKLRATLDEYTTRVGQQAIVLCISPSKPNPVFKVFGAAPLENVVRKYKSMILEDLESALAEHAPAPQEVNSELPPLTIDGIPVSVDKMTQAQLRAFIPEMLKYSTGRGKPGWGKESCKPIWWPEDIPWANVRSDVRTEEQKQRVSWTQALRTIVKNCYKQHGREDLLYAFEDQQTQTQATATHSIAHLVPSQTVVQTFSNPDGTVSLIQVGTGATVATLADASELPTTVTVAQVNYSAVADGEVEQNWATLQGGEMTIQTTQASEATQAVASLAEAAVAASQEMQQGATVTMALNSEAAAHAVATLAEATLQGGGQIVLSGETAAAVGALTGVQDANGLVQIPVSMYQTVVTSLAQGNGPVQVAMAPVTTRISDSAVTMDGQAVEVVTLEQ
How it was run: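 HepG2 cells transiently transfected with multiple cis-regulated reporter units, exposed 24 h. Reporter mRNAs measured by RT-PCR, fluorescent labelling, HpaI digestion and capillary electrophoresis; bidirectional fitting against DMSO.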

[5] = ATG_NFI_CIS: Attagene CIS-FACTORIAL HepG2 Assay for human Nuclear Factor I (NFI) (AID 2282989); settings: HepG2 cis-regulatory reporter, NFI response element transcription; actives raise or lower the signal
How it was run: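 Transfected HepG2 liver cells, exposed 24 h, supplied total RNA for oligo(dT) reverse transcription and reporter-specific PCR. Labelled, HpaI-cut fragments were sized by capillary electrophoresis; DMSO set the baseline for bidirectional fitting.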

[6] = target: Myc proto-oncogene protein (Homo sapiens) (UniProt P01106); assay: ATG_Myc_CIS: Attagene CIS-FACTORIAL HepG2 Assay for human Myelocytomatosis (Myc) Proto-Oncogene Transcription Factor (AID 2282990); settings: HepG2, Attagene cis-reporter transcription factor activity; actives raise or lower the signal
Sequence of Myc proto-oncogene protein (Homo sapiens) (P01106 whole entry, looked up, the tested form may be a part): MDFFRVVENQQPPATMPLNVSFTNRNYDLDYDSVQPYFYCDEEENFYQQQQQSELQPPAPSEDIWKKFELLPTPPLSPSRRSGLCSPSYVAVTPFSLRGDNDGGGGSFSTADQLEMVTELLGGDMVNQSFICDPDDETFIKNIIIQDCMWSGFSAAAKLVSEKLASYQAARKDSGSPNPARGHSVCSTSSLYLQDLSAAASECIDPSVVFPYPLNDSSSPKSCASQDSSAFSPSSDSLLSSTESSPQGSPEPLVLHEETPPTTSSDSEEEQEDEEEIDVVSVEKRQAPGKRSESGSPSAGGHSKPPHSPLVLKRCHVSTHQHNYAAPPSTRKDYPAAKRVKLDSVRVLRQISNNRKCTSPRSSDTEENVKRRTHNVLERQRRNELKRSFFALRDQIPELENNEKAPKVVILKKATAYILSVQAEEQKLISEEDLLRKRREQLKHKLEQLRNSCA
How it was run: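 Fluorescence intensity of reporter-specific cDNA fragments, separated by capillary electrophoresis, gives the signal. Transfected HepG2 cells carrying cis-promoter reporter constructs are incubated with compound for 24 h; DMSO serves as baseline.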

[7] = ATG_NF_kB_CIS: Attagene CIS-FACTORIAL HepG2 Assay for human Nuclear Factor Kappa B (NF-kB) (AID 2282991); settings: HepG2 Attagene cis-factorial NF-kB reporter mRNA; actives raise or lower the signal
How it was run: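 HepG2 cells transfected with cis-promoter-driven reporter units, so endogenous transcription factor activity is measured. Reporter mRNA quantified 24 h after dosing by RT-PCR and capillary electrophoresis, with bidirectional fitting against DMSO.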

[8] = ATG_M_06_TRANS: Attagene TRANS-FACTORIAL HepG2 Assay for M06 Transcription Factor (Internal Marker) (AID 2282983; active = hit-call score of the fitted dose curve at least 0.9, where 1 is the maximum;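 also: reporter transcript level by RT-PCR then capillary electrophoresis fluorescence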); settings: HepG2 Attagene TRANS M06 internal marker reporter
How it was run: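 HepG2 cells transiently transfected with GAL4-UAS multiple reporter units, dosed 24 h. Reporter RNA reverse-transcribed, PCR-amplified, 6-FAM-labeled, HpaI-digested and quantified by capillary electrophoresis; this internal-marker signal fitted upward relative to DMSO.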

[9] = target: Nuclear receptor subfamily 4 group A member 2 (Homo sapiens) (UniProt P43354); assay: ATG_NURR1_TRANS: Attagene TRANS-FACTORIAL HepG2 Assay for human Nuclear Receptor Related Protein 1 (NURR1) (AID 2282985; active = hit-call score of the fitted dose curve at least 0.9, where 1 is the maximum); settings: HepG2 Attagene TRANS reporter, mRNA readout
Sequence of Nuclear receptor subfamily 4 group A member 2 (Homo sapiens) (P43354 whole entry, looked up): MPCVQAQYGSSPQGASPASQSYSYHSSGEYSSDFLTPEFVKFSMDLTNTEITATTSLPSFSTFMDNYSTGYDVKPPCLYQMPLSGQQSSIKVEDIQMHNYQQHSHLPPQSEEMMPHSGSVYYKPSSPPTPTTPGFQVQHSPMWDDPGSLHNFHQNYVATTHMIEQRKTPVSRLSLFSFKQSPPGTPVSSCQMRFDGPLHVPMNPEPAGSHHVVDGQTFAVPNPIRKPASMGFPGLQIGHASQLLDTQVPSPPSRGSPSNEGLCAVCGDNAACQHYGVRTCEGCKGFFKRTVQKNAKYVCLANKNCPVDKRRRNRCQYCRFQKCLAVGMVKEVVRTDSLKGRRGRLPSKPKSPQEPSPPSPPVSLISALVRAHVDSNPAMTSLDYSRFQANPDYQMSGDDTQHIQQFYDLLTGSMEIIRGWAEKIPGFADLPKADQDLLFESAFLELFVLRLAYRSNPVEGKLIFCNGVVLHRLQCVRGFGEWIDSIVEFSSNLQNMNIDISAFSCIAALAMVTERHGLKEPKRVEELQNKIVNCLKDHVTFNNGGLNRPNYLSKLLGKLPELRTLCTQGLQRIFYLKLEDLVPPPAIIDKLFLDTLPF
How it was run: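 HepG2 / transient MRTU transfection / 24 h compound exposure / RT-PCR + CE fluorescence of reporter mRNA / gain-of-signal vs DMSO.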

Measured: AC50

CCN(N=O)C(N)=O
not listed: [8] | [9]
inactive: all other assays above

Cc1cc(Cl)ccc1OCCCC(=O)O
not listed: [1]
inactive: all other assays above

O=c1[nH]c2ccccc2n1C1CCN(CCCC(c2ccc(F)cc2)c2ccc(F)cc2)CC1
not listed: [1]
inactive: all other assays above

BrCC(Br)c1ccccc1 (stereo not given)
not listed: [1] | [6]
inactive: all other assays above

CCC[N+](CCC)(CCC)CCC
not listed: [1] | [7] | [9]
inactive: all other assays above

CCCCC(CC)C(=O)Cl (stereo not given)
not listed: [2] | [6] | [9]
inactive: all other assays above

OC[C@@H](O)[C@H]1O[C@@H]2O[C@H](C(Cl)(Cl)Cl)O[C@@H]2[C@H]1O
not listed: [1]
inactive: all other assays above

Cc1cccc(N=Nc2ccc(N(C)C)cc2)c1
inactive: [1] | [8] | [3] | [4] | [5]

C1CN2CCN1CC2
not listed: [8]
inactive: all other assays above

O=S(=O)(C(Cl)(Cl)Cl)C(Cl)(Cl)Cl
active: [5] 17.9 µM | [6] 11.1 µM | [7] 15.6 µM
not listed: [1]
inactive: all other assays above

C=C(C)C(=O)OCC(CC)CCCC (stereo not given)
not listed: [2] | [6]
inactive: all other assays above

CC(C)(c1ccc(O)c(-c2ccccc2)c1)c1ccc(O)c(-c2ccccc2)c1
not listed: [1]
inactive: all other assays above

CCOc1ccc(N)cc1
not listed: [2] | [6] | [8]
inactive: all other assays above

CC(C)(C)c1cc([N+](=O)[O-])cc(C(C)(C)C)c1O
inactive: [1] | [3] | [4] | [5] | [6]
active: [9] 12.4 µM

ClCCCCl
not listed: [1] | [3]
inactive: all other assays above

CCCCOC(=O)COC(=O)c1ccccc1C(=O)OCCCC
not listed: [7] | [8]
inactive: all other assays above

CCCCCCCCBr
not listed: [8]
inactive: all other assays above

CC(=Cc1ccccc1)[N+](=O)[O-]
active: [4] 17.2 µM | [6] 18.6 µM | [7] 11.1 µM
not listed: [2]
inactive: all other assays above

O=C(O)C1(c2ccc3c(c2)OC[C@H](Cc2ccc(-c4ccccc4)cc2)[C@H]3O)CCCC1
not listed: [1] | [6]
inactive: all other assays above

CC(c1ccc(O)cc1)c1ccc(O)cc1
not listed: [7] | [8]
inactive: all other assays above

CC(=O)C(F)(F)C(F)(F)F
not listed: [2] | [3] | [9]
inactive: all other assays above

FC(F)OCC(F)(F)C(F)(F)F
not listed: [2] | [6] | [9]
inactive: all other assays above

Cc1cc(Cl)ccc1N
inactive: [8] | [2] | [3] | [4] | [5]

Cc1cccc(OP(=O)(Oc2cccc(C)c2)Oc2cccc(C)c2)c1
not listed: [1] | [8]
inactive: all other assays above

OC(Cc1ccccc1Cl)(Cn1[nH]cnc1=S)C1(Cl)CC1 (stereo not given)
inactive: [9] | [4] | [5] | [7]

Oc1cccc(-c2ccccc2)c1
active: [5] 139 µM
inactive: [8] | [9] | [4] | [6] | [7]

CC[N+](CC)(CC)CC
not listed: [1] | [9]
inactive: all other assays above

Cc1cccc(C)c1NC(=O)CN1CCCC1=O
not listed: [1] | [2] | [9]
inactive: all other assays above

Clc1cccc(Cl)c1
inactive: [3] | [4] | [5] | [6] | [7]

O=C(O)c1cc(I)cc(I)c1I
not listed: [1] | [8] | [9]
inactive: all other assays above
